PI5P4Ka inh: qHTS for Inhibitors of phosphatidylinositol 5-phosphate 4-kinase (PI5P4K); Phosphatidylinositol 5-phosphate 4-kinase type-2 alpha (Homo sapiens), P48426; PI5P4Kalpha enzyme, ADP-Glo luminescence, 60 min; hits give low values; max response, %; 1.2% of 330,000 active; AID 652105, 2013; active = max response of -50% or lower; inconclusive = between -30% and -50%; inactive = -30% or higher; note: value at the top dose of about 77 µM; % is set by controls: 0 for no effect and ±100 for the full control effect
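Single end-point luminescence (ADP-Glo) quantified ADP from PI5P4Kalpha turnover; ATP 5 microM final, 1 h at RT, 0.1% CHAPS and 0.28 mM EGTA in HEPES pH 7.4.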
PLK1 PBD block: qHTS for Inhibitors of PLK1-PDB (polo-like kinase 1 - polo-box domain): Primary Screen | Plk1 PBD binding of FITC phosphopeptide, fluorescence polarization | Potency, µM, for the others: max response, negative = inhibition, usual class: inhibitors | 2.8% of 360,000 active; note: potency is the fitted concentration of half-maximal effect; series mostly up to about 57 µM; % is set by controls: 0 for no effect and ±100 for the full control effect; nearly all actives have a fitted effect of over 65% in size
BAZ2B inh: qHTS Assay for Inhibitors of BAZ2B; Potency, µM (series often up to 114 µM), inactives show at the top dose activity change, negative = inhibition, usual class: inhibitors; AID 504333, 2011; 4.4% of 360,000 active; AlphaScreen BAZ2B-H3K14Ac peptide displacement; note: potency is the fitted concentration of half-maximal effect; % is set by controls: 0 for no effect and ±100 for the full control effect; nearly all actives have a fitted effect of over 60% in size
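Inhibition is scored as reduced AlphaScreen emission. The BAZ2B/b-H3(5-23)K14Ac complex (50 nM each) in PBS pH 7.4, 0.01% Tween-20 meets compound (up to 110 uM) for 30 min at RT before bead addition.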
JMJD2A Tudor: qHTS Assay for Inhibitors of JMJD2A-Tudor Domain; Potency, µM (top dose mostly 114 µM), without a hit: at the highest dose activity change, negative = inhibition, most hits filed as inhibitors; AID 504339, 2011; AlphaScreen JMJD2A-Tudor / H3K4me3 peptide binding; 4.4% of 390,000 active; note: potency is the fitted concentration of half-maximal effect; % is set by controls: 0 for no effect and ±100 for the full control effect; nearly all actives have a fitted effect of over 50% in size
G9a block: qHTS Assay for Inhibitors of Histone Lysine Methyltransferase G9a; Histone-lysine N-methyltransferase EHMT2 (Homo sapiens), Q96KQ7; G9a H3K9 monomethylation, AlphaScreen, 2 h; Potency, µM (highest dose often 102 µM), for the others: at the top dose activity, negative = inhibition, most hits filed as inhibitors; 8.8% of 350,000 active; note: potency is the fitted concentration of half-maximal effect; % is set by controls: 0 for no effect and ±100 for the full control effect; nearly all actives have a fitted effect of over 75% in size
Target sequence (Q96KQ7 913-1193 limits assumed): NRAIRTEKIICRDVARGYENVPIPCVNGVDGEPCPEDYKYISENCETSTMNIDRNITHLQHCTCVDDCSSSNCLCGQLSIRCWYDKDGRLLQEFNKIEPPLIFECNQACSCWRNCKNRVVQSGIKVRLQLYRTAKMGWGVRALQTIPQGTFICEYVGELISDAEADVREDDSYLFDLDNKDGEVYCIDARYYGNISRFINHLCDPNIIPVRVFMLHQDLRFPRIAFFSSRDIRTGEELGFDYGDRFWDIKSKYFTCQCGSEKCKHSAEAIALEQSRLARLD
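G9a (20 nM) preincubated 15 min RT with compounds, then 500 nM biotinylated H3K9 peptide and 20 uM SAM added; 2 h RT reaction. Monomethyl-H3K9 product detected by AlphaScreen with anti-H3K9me1 antibody, streptavidin donor and anti-rabbit IgG acceptor beads.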
HP1b binding inh: HTS for Inhibitors of HP1-beta Chromodomain Interactions with Methylated Histone Tails. Chromobox protein homolog 1 (Homo sapiens), P83916. AlphaScreen HP1-beta / biotin-H3K9me3 peptide binding. Potency, µM (top dose mostly 114 µM), without a hit: at the top dose activity change, negative = inhibition, most hits filed as inhibitors. 0.56% of 390,000 active. AID 540317, 2011; note: potency is the fitted concentration of half-maximal effect; nearly all actives have a fitted effect of over 70% in size
Target sequence (P83916 whole entry, looked up): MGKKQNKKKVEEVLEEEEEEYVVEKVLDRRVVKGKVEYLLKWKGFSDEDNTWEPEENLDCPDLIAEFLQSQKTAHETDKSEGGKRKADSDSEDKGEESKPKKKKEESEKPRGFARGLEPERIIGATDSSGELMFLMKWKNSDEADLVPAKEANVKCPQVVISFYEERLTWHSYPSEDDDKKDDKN
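AlphaScreen: HP1-beta (50 nM) preformed 30 min with biotin-H3(1-18)K9me3 peptide (50 nM) in PBS pH 7.4, 0.01% Tween-20. Compound added for 30 min at RT, then streptavidin donor/nickel chelate acceptor beads (10 ug/mL) for 30 min.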
The depositor's hits bear a star; ? = inconclusive; . = not tested or not shown; [ ] = dose if it differs, or a comment. A selection: hits, their analogues and other compounds. The true share with any hit is near 12%. Unless noted, calls come from the whole dose curve; as a rule, active = well fitted curve in the direction sought with a large enough effect; inconclusive = small, poorly fitted or top-dose-only effect, or another doubt; inactive = no such curve, though single readings can be large; an effect the other way counts as inactive or inconclusive.

SMILES	PI5P4Ka inh	PLK1 PBD block	BAZ2B inh	JMJD2A Tudor	G9a block	HP1b binding inh
O=C(COC(=O)COc1ccc(Nc2ccccc2)cc1)NCc1ccco1	?	-7%	50µM*	56µM*	50µM*	?
COc1ccc2[nH]cc(CCNC(=O)c3ccc4ccccc4n3)c2c1	1	-3%	?	?	71µM*	-14%
COc1ccc(NC2=NCCC(=O)N2Cc2cccs2)cc1	-3	-21%	?	-26%	45µM*	45%
CC(=O)Nc1ccc(/C(C)=N\NC(=O)c2ccc(-c3ccccc3)cc2)cc1	.	.	-15%	.	.	.
O=S(=O)(NCC(c1ccccc1)N1CCC(O)CC1)c1ccc(Cl)cc1 (centres undefined)	-3	21µM*	2%	?	-6%	24%
COc1cccc(C(=O)COC(=O)COc2c(C)cc(C)cc2C)c1	11	-2%	52%	66%	55%[59 µM]	129%
CCOC(=O)c1[nH]cnc1C(=O)Nc1ccccc1OC	-4	-1%	89µM*	?	?	34%
CCOc1ccc(NC(=O)C2CCN(S(=O)(=O)c3ccc4c(c3)C(C)(C)C(=O)N4C)CC2)cc1	0	-7%	-21%	-20%	-6%	53%
Oc1ccc(/C=N/n2cc(-c3ccccc3)[nH]c2=S)cc1	-23	-13%	.	4µM*	2.5µM*	-14%
CCOC(=O)[C@]12CCCC=C1N(Cc1ccc3c(c1)OCO3)C(=O)[C@H](CC(=O)NCCCN1CCCC1=O)C2	6	-9%	.	.	.	.
CCN1CCN(C(CNS(=O)(=O)c2ccc(Br)cc2)c2cccnc2)CC1 (centres undefined)	1	0%	-1%	-10%	20%	34%
CCOC(=O)C1=C(C)N(C[C@@H]2CC[C@@H](Cc3ccc(-c4ccccc4)cc3)O2)C(=O)NC1c1ccc(C(F)(F)F)cc1 (some centres undefined)	2	-12%	.	-35%	.	12%
Cc1cc(C)nc(N/N=C/c2ccccc2OCC(=O)O)n1	7	?	2%	2.5µM*	-4%[2.33 µM]	0%
O=C1NC(=S)N/C1=C/c1ccc(-c2c(Br)cc([N+](=O)[O-])cc2Br)o1	.	.	?	.	11µM*	.
Cc1noc(C)c1CSCC(=O)Nc1cc(S(=O)(=O)N2CCOCC2)ccc1OC(C)C	4	-7%	-2%	-10%	-39%	24%
O=C(COC(=O)/C=C/c1ccc(Cl)cc1)NCCN1C(=O)CSC1=O	?	17µM*	-12%	?	-26%	?
COc1cccc(-c2cnc(C(O)c3ccc(F)c(C)c3)[nH]2)c1 (centres undefined)	-1	-4%	.	.	.	.
O=C(c1ccc2nc(N3CCCCC3)sc2c1)N1CCN(c2ccccn2)CC1	3	-5%	-31%	-29%	56µM*	54%
CC(C)c1ccc(C2c3[nH]c4ccccc4c3C[C@H]3C(=O)N(c4ccccc4C(=O)N4CCC(C(=O)O)CC4)C(=O)N23)cc1 (some centres undefined)	-12	-12%	-10%	-31%	-5%[12.7 µM]	13%
Cc1ccc(-c2ccc(/C=N/N3C(=O)C4C5C=CC(CC5)C4C3=O)o2)c([N+](=O)[O-])c1 (centres undefined)	.	-11%	?	-32%	45µM*	-19%
CCOc1ccc(/C=C/c2nc(C#N)c(NC(C)CC)o2)cc1 (centres undefined)	.	.	-28%	-16%	4%[59 µM]	15%
CCOC(=O)CSc1nc(C2CC2)cc(-c2ccc(Cl)cc2)c1C#N	1	24µM*	19%	-17%	-2%[59 µM]	20%
COc1cccc(CNC(=O)[C@@H]2CCCN2)c1	1	3%	.	.	.	.
CCC(C(=O)NCCc1ccccc1)n1nc(C)n2c(cc3sccc32)c1=O (centres undefined)	.	.	0%	-13%	3%[59 µM]	17%
CC1CN(C(=O)Nc2ccc(C(=O)NCc3cccc(F)c3)cc2)c2ccccc2S1 (centres undefined)	.	.	2%	3%	11%[59 µM]	47%
SMILES	PI5P4Ka inh	PLK1 PBD block	BAZ2B inh	JMJD2A Tudor	G9a block	HP1b binding inh
Cc1ccc2c(c1)S/C(=C\c1cccc[n+]1C)N2CCO	-3	24µM*	-16%	?	?	11%
CCCN1C(=O)C(Cc2nc3ccccc3c(=O)n2-c2ccc(OC)cc2)c2cc(C)ccc21 (centres undefined)	.	.	?	?	?	1%
COc1nc(-c2cccc([N+](=O)[O-])c2)nc2ccccc12	-4	1%	-3%	11%	-30%	36%
O=C(O)c1cccc2c1-c1ccccc1/C2=N\Nc1ccccc1	-5	38µM*	-31%	?	50µM*	22%
O=C(c1ccccc1)C(Sc1ncn[nH]1)c1ccccc1 (centres undefined)	6	?	6%	79µM*	5.6µM*	23%
O=c1oc2ccc3ccccc3c2cc1-c1nnc(Nc2ccc(F)cc2)s1	.	.	0%	-11%	-5%[59 µM]	33%
O=C(CNC(=O)c1ccc2ccccc2c1)NCc1ccc(F)cc1	-14	-5%	-30%	-5%	1%	1%
COc1ccc(Cl)cc1-c1nc(SCC(=O)NC2CC2)n[nH]1	?	19µM*	-14%	?	-40%	-10%
COc1cccc(CN2CCN(CCc3ccccc3)C(CCO)C2)c1OC (centres undefined)	-9	-3%	3%	-2%	-3%[0.501 µM]	31%
C=CCNC(=S)/N=c1/ccccn1C	1	-5%	-14%	4%	35µM*	17%
COc1ccc(CCN2C(=O)c3oc4cc(C)cc(C)c4c(=O)c3C2c2ccc(F)cc2)cc1OC (centres undefined)	.	.	-19%	-29%	0%[59 µM]	4%
CCOc1ccc(OCC)c(Nc2nc3ccc(Cl)cc3n3cnnc23)c1	.	.	-2%	-4%	14%[59 µM]	22%
COc1ccccc1C1C(C(C)=O)=C(O)C(=O)N1CCc1ccccc1 (centres undefined)	0	-24%	-38%	-22%[57.1 µM]	45µM*	43%

Screens deposited in PubChem BioAssay by National Center for Advancing Translational Sciences (NCATS).
